This is an account of results in PubChem BioAssay (Tox21).

Values without a mark were called inactive. Calls of active or inactive are those of the source. Calls follow the shape of the dose curve; as a rule, active = well fitted curve in the direction sought with a large enough effect in the repeat runs; inconclusive = weak or mixed curves; inactive = flat fitted curve, though single readings scatter.
% is scaled to controls: 0 for no effect and ±100 for the full control effect.

One test in a line: qHTS assay to test for compound auto fluorescence at 535 nm (green) in HepG2 cells (AID 720675). Particulars: green autofluorescence 485/535 nm, 1 h; series mostly up to 91.3 µM.
As to `CN(C)C(=O)NC1(c2ccccc2)CCN(CCC[C@]2(c3ccc(Cl)c(Cl)c3)CCCN(C(=O)c3ccccc3)C2)CC1`, the fluorescence, % of fluorescein control was 0.0153% [at 18.6 µM].

Regarding `CCCCOc1cc(C(=O)NCCN(CC)CC)c2ccccc2n1`, the fluorescence, % of fluorescein control is 0.0079% [at 18.6 µM].

In the case of `COC(=O)N[C@H](C(=O)N[C@@H](Cc1ccccc1)[C@@H](O)CN(Cc1ccc(-c2ccccn2)cc1)NC(=O)[C@@H](NC(=O)OC)C(C)(C)C)C(C)(C)C`, the compound was called inactive.

For `COc1ccc(S(=O)(=O)Nc2nnc(CC(C)C)s2)cc1`, the outcome was inactive.

For `CCN1CC(CCN2CCOCC2)C(c2ccccc2)(c2ccccc2)C1=O` (stereo unspecified), the result was inactive.

Consider `NC/C=C/C(=O)O`, for which the outcome was inactive.

As for `CCCCNC(=S)NCCCC`, the outcome was inactive.

With `CCCOCCC`, the result was inactive.

In the case of `FC(F)(F)C(Cl)(Cl)Cl`, the result was inactive.

`COc1ccccc1OCC(O)COC(N)=O` (stereo unspecified): the fluorescence, % of fluorescein control is 0.0143% [at 18.6 µM].

`O=Cc1ccc(F)c(Br)c1`: the compound was called inactive.

In the case of `C=CCc1cc(OC)c(O)c(C(=O)NCCO)c1`, the outcome was inactive.

`C=CCCC=C`: the outcome was inactive.

As for `Cc1cc(NS(=O)(=O)c2ccc(N)cc2)nc(C)n1`, the call was inactive.

Consider `COc1ccccc1N1CCN(CCCNc2cc(=O)n(C)c(=O)n2C)CC1`, for which the compound was called inactive.

With `CCCCCCC`, the outcome was inactive.

In the case of `CCCCNc1cc(C(=O)O)cc(S(N)(=O)=O)c1Oc1ccccc1`, the fluorescence, % of fluorescein control was 0.0391% [at 18.6 µM].

Regarding `CC(C)OC(C)C`, the outcome was inactive.

For the compound `Cc1cc(S(=O)(=O)O)c(N)cc1Cl`, the outcome was inactive.

Turning to `COc1cc(N)c(Cl)cc1C(=O)NC1CCN(Cc2ccccc2)CC1`, the fluorescence, % of fluorescein control is 0.0143% [at 18.6 µM].

Take `CCOC(=O)NCCC[Si](OCC)(OCC)OCC`: the outcome was inactive.

`CCN(O)CC`: the outcome was inactive.

As for `O=S(=O)(O)C(F)(F)F`, the compound was classed as inactive.

Consider `Cc1cccc(C)c1NC(=O)CN1CCCCCC1`, for which the compound was called inactive.

Take `C=CC1CO1` (stereo unspecified): the compound was classed as inactive.

Regarding `C[C@]12C(=O)OC(=O)[C@H]1[C@H]1C=C[C@@H]2C1`, the compound was called inactive.

With `CCCCC1CCC(=O)O1` (stereo unspecified), the outcome was inactive.

With `C1CSCCS1`, the compound was classed as inactive.

Consider `CC(CNC1CCCCC1)OC(=O)c1ccccc1` (stereo unspecified), for which the fluorescence, % of fluorescein control is 0.0399% [at 18.6 µM].

On to `C=CC(C)(O)CC/C=C(\C)CCC=C(C)C` (stereo unspecified), for which the compound was called inactive.

With `CCOc1ccccc1N`, the result was inactive.

For the compound `CCN[C@H]1CN(CCCOC)S(=O)(=O)c2sc(S(N)(=O)=O)cc21`, the fluorescence, % of fluorescein control is -0.244% [at 18.6 µM].

Regarding `C=CCCCCCCCCO`, the call was inactive.

Turning to `O=C(C(Cl)Cl)N1CCOC12CCCCC2`, the outcome was inactive.

Consider `CC(C)C1=CC2=CC[C@@H]3[C@](C)(CCC[C@@]3(C)C(=O)O)[C@H]2CC1`, for which the compound was called inactive.

For `CC1(C)O[C@@H]2C[C@H]3[C@@H]4CCC5=CC(=O)CC[C@]5(C)[C@@]4(F)[C@@H](O)C[C@]3(C)[C@]2(C(=O)CCl)O1`, the fluorescence, % of fluorescein control is -0.093% [at 18.6 µM].

The nature of another test: qHTS assay to test for compound auto fluorescence at 460 nm (blue) in HEK293 cells (AID 720678). Particulars: blue autofluorescence 405/460 nm; series mostly up to 91.3 µM. The essentials:
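HEK293 cells (2,000 per well, medium with 10% dialyzed FBS) attached for 4-5 hr at 37C, then received compound and stood overnight at 37C, 5% CO2. Blue fluorescence was read at Ex/Em 405/460 nm and expressed relative to triamterene.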
On the technique in general: qHTS replaces the single test concentration by a dilution series.
Turning to `CN(C)C(=O)NC1(c2ccccc2)CCN(CCC[C@]2(c3ccc(Cl)c(Cl)c3)CCCN(C(=O)c3ccccc3)C2)CC1`, the fluorescence, % of triamterene was -0.0808% [at 18.6 µM].

Consider `COc1ccc(S(=O)(=O)Nc2nnc(CC(C)C)s2)cc1`, for which the result was inactive.

For the compound `CCN1CC(CCN2CCOCC2)C(c2ccccc2)(c2ccccc2)C1=O` (stereo unspecified), the compound was called inactive.

As to `CCCCNC(=S)NCCCC`, the compound was classed as inactive.

Take `CCCOCCC`: the outcome was inactive.

Take `FC(F)(F)C(Cl)(Cl)Cl`: the compound was classed as inactive.

As for `O=Cc1ccc(F)c(Br)c1`, the compound was classed as inactive.

Turning to `C=CCc1cc(OC)c(O)c(C(=O)NCCO)c1`, the call was inactive.

Turning to `C=CCCC=C`, the call was inactive.

On to `Cc1cc(NS(=O)(=O)c2ccc(N)cc2)nc(C)n1`, for which the compound was classed as inactive.

Regarding `COc1ccccc1N1CCN(CCCNc2cc(=O)n(C)c(=O)n2C)CC1`, the outcome was inactive.

With `CCCCCCC`, the outcome was inactive.

On to `CC(C)OC(C)C`, for which the call was inactive.

For the compound `Cc1cc(S(=O)(=O)O)c(N)cc1Cl`, the call was inactive.

As for `COc1cc(N)c(Cl)cc1C(=O)NC1CCN(Cc2ccccc2)CC1`, the fluorescence, % of triamterene was 0.111% [at 18.6 µM].

On to `CCOC(=O)NCCC[Si](OCC)(OCC)OCC`, for which the result was inactive.

Take `CCN(O)CC`: the compound was classed as inactive.

With `C=CC1CO1` (stereo unspecified), the call was inactive.

In the case of `CCCCC1CCC(=O)O1` (stereo unspecified), the compound was classed as inactive.

Consider `C1CSCCS1`, for which the call was inactive.

As for `CC(CNC1CCCCC1)OC(=O)c1ccccc1` (stereo unspecified), the fluorescence, % of triamterene is 0.0231% [at 18.6 µM].

For `CCOc1ccccc1N`, the call was inactive.

As for `CCN[C@H]1CN(CCCOC)S(=O)(=O)c2sc(S(N)(=O)=O)cc21`, the fluorescence, % of triamterene is 0.009% [at 18.6 µM].

As for `CC1(C)O[C@@H]2C[C@H]3[C@@H]4CCC5=CC(=O)CC[C@]5(C)[C@@]4(F)[C@@H](O)C[C@]3(C)[C@]2(C(=O)CCl)O1`, the fluorescence, % of triamterene was -0.0183% [at 18.6 µM].

A short description of a further test: qHTS assay to test for compound auto fluorescence at 590 nm (red) in HEK293 cells (AID 720679). Particulars: red autofluorescence 540/590 nm; series mostly up to 91.3 µM. The essentials: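 HEK293 cells (2,000/well, medium with 10% dialyzed FBS) attached for 4-5 hr at 37C, received 23 nL compound and were incubated overnight at 37C, 5% CO2. Red fluorescence was then read at 540/590nm Ex/Em, referenced to Rose Bengal sodium.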
As to `CN(C)C(=O)NC1(c2ccccc2)CCN(CCC[C@]2(c3ccc(Cl)c(Cl)c3)CCCN(C(=O)c3ccccc3)C2)CC1`, the fluorescence, % of fluorescent control was -0.621% [at 18.6 µM].

In the case of `CCCCOc1cc(C(=O)NCCN(CC)CC)c2ccccc2n1`, the fluorescence, % of fluorescent control is -0.209% [at 18.6 µM].

As for `COC(=O)N[C@H](C(=O)N[C@@H](Cc1ccccc1)[C@@H](O)CN(Cc1ccc(-c2ccccn2)cc1)NC(=O)[C@@H](NC(=O)OC)C(C)(C)C)C(C)(C)C`, the result was inactive.

As for `COc1ccc(S(=O)(=O)Nc2nnc(CC(C)C)s2)cc1`, the compound was classed as inactive.

In the case of `CCN1CC(CCN2CCOCC2)C(c2ccccc2)(c2ccccc2)C1=O` (stereo unspecified), the compound was called inactive.

Regarding `NC/C=C/C(=O)O`, the compound was classed as inactive.

Consider `CCCCNC(=S)NCCCC`, for which the compound was called inactive.

Regarding `CCCOCCC`, the compound was called inactive.

`FC(F)(F)C(Cl)(Cl)Cl`: the compound was called inactive.

Take `C=CCc1cc(OC)c(O)c(C(=O)NCCO)c1`: the compound was classed as inactive.

As to `C=CCCC=C`, the outcome was inactive.

As to `Cc1cc(NS(=O)(=O)c2ccc(N)cc2)nc(C)n1`, the outcome was inactive.

`COc1ccccc1N1CCN(CCCNc2cc(=O)n(C)c(=O)n2C)CC1`: the call was inactive.

For the compound `CC(C)OC(C)C`, the outcome was inactive.

On to `COc1cc(N)c(Cl)cc1C(=O)NC1CCN(Cc2ccccc2)CC1`, for which the fluorescence, % of fluorescent control was -0.139% [at 18.6 µM].

In the case of `CCOC(=O)NCCC[Si](OCC)(OCC)OCC`, the outcome was inactive.

In the case of `CCN(O)CC`, the call was inactive.

`O=S(=O)(O)C(F)(F)F`: the compound was called inactive.

Turning to `Cc1cccc(C)c1NC(=O)CN1CCCCCC1`, the result was inactive.

In the case of `C=CC1CO1` (stereo unspecified), the compound was called inactive.

For the compound `C[C@]12C(=O)OC(=O)[C@H]1[C@H]1C=C[C@@H]2C1`, the compound was classed as inactive.

Regarding `CCCCC1CCC(=O)O1` (stereo unspecified), the compound was classed as inactive.

With `C1CSCCS1`, the outcome was inactive.

Turning to `CC(CNC1CCCCC1)OC(=O)c1ccccc1` (stereo unspecified), the fluorescence, % of fluorescent control was 0.178% [at 18.6 µM].

For `C=CC(C)(O)CC/C=C(\C)CCC=C(C)C` (stereo unspecified), the result was inactive.

With `CCOc1ccccc1N`, the compound was classed as inactive.

Take `CCN[C@H]1CN(CCCOC)S(=O)(=O)c2sc(S(N)(=O)=O)cc21`: the fluorescence, % of fluorescent control was 0.0594% [at 18.6 µM].

As for `C=CCCCCCCCCO`, the outcome was inactive.

In the case of `O=C(C(Cl)Cl)N1CCOC12CCCCC2`, the call was inactive.

Take `CC(C)C1=CC2=CC[C@@H]3[C@](C)(CCC[C@@]3(C)C(=O)O)[C@H]2CC1`: the result was inactive.

`CC1(C)O[C@@H]2C[C@H]3[C@@H]4CCC5=CC(=O)CC[C@]5(C)[C@@]4(F)[C@@H](O)C[C@]3(C)[C@]2(C(=O)CCl)O1`: the fluorescence, % of fluorescent control was -0.0534% [at 18.6 µM].
